# PubChem BioAssay
# The source made the active and inactive calls. Unless noted, how the calls were made is not given here.
# Columns and labels:
# [1] = A549 cell viability effects, profiling panel, calcein-AM fluorescence, 48 h, basal (AID 1162); details: higher = more signal; further: test concentration not given here
# [2] = adipocyte viability effects, profiling panel, cell-based, 3T3-L1 adipocytes, calcein-AM fluorescence, 48 h, basal (AID 1163); details: 3T3-L1 adipocytes viability, higher = more signal; further: test concentration not given here
# [3] = HepG2 cell viability effects, profiling panel, calcein-AM fluorescence, 48 h, basal (AID 1164); details: higher = more signal; further: test concentration not given here
# [4] = MM1S cell viability effects, profiling panel, calcein-AM fluorescence, 48 h, basal (AID 1165); details: higher = more signal;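 further: viability of MM1S multiple myeloma cells under basal unstimulated conditions; test concentration not given here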
# [5] = basal RPMI8226 viability, no added stimulus, profiling panel, cell-based, calcein-AM fluorescence, 48 h, PK04 Diversity Set (AID 1166); details: RPMI8226 myeloma viability, higher = more signal;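 further: cells grown under basal conditions without added stimulus; test concentration not given here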
# [6] = basal HepG2 mitochondrial membrane potential changes, profiling panel, cell-based, JC-1 fluorescence, 24 h, 100 nL compound (AID 1167); details: higher = more signal; further: test concentration not given here
# [7] = basal 3T3-L1 adipocyte mitochondrial potential changes, profiling panel, cell-based, JC-1 fluorescence, 3T3-L1 adipocytes, 24 h, 100 nL compound (AID 1168); details: JC-1 mitochondrial fluorescence, higher = more signal, called active from +8 up or from −8 down; further: test concentration not given here
# [8] = basal RPMI8226 mitochondrial membrane potential changes, profiling panel, cell-based, JC-1 fluorescence, 24 h, 100 nL compound (AID 1169); details: RPMI8226 myeloma, JC-1 mitochondrial potential fluorescence, higher = more signal; further: test concentration not given here
# [9] = basal MM1S mitochondrial membrane potential changes, profiling panel, cell-based, JC-1 fluorescence, 24 h, 100 nL compound (AID 1170); details: higher = more signal; further: test concentration not given here
# [10] = A549 lung cancer cell viability effects, profiling panel, resazurin fluorescence, 24 h, PK04 Diversity Set (AID 1171); details: higher = more signal, called active from +8 up or from −8 down; further: test concentration not given here
# [11] = HepG2 liver cancer cell viability effects, profiling panel, resazurin fluorescence, 24 h, PK04 Diversity Set (AID 1172); details: higher = more signal; further: test concentration not given here
# [12] = basal S. cerevisiae growth modulation, no modifier, primary screen, OD600, strain BY4716, 24 h, basal condition (AID 1173); details: OD600, 24 h, higher = more signal, called active from +8 up or from −8 down
# [13] = MM1S myeloma cell viability, profiling panel, resazurin fluorescence, basal, 24 h, PK04 Diversity Set (AID 1174); details: higher = more signal, called active from +8 up or from −8 down;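 further: MM1S multiple myeloma cell line; test concentration not given here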
# [14] = molecular target: Dihydroorotate dehydrogenase (quinone), mitochondrial (Plasmodium falciparum (isolate 3D7)) (UniProt Q08210); test: PfDHODH enzyme inhibitors, primary screen, biochemical, C-terminal His tag, absorbance 600 nm (AID 1175); details: DCIP absorbance 600 nm, higher = more signal, called active from +8 up or from −8 down;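 further: recombinant parasite enzyme with a five histidine tag at its C terminus; test concentration not given here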
# Dihydroorotate dehydrogenase (quinone), mitochondrial (Plasmodium falciparum (isolate 3D7)), sequence (Q08210 whole entry, looked up): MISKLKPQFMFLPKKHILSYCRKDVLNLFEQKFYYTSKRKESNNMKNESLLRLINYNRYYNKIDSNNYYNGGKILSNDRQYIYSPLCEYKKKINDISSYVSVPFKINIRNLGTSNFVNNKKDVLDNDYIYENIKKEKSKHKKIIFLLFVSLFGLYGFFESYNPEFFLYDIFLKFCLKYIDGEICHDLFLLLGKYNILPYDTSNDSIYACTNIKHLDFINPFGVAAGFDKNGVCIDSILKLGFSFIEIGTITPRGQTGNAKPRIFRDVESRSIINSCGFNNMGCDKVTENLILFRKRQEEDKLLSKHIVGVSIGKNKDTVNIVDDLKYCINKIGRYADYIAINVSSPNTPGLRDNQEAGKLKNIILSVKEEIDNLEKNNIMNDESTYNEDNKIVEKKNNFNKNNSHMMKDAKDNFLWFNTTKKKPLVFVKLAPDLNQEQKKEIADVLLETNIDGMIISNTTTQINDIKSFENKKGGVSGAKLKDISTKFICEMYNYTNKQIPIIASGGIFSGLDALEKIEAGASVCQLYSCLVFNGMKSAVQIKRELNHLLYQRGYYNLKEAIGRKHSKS
# [15] = P. aeruginosa biofilm formation inhibitors, primary screen, strain PAO1, LB-PBS medium, absorbance 600 nm (AID 1176); further: test concentration not given here; details: P. aeruginosa PAO1 growth/biofilm, A600, 12 h; higher = more signal
# [16] = S. cerevisiae RM11-1a growth modifiers, primary screen, strain RM11-1a, OD600, basal, 24 h (AID 1177); details: OD600, 24 h, higher = more signal, called active from +8 up or from −8 down;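 further: cultures grown under basal conditions with no added stressor; test concentration not given here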
# [17] = E. coli acrAB mutant growth effects, primary screen, E. coli filamentation inducers, strain DRC39, OD650, 24 h (AID 1178); details: higher = more signal, called active from +8 up or from −8 down;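 further: growth measured as culture turbidity by optical density at 650 nm; test concentration not given here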
# [18] = E. coli acrAB mutant growth effects, primary screen, E. coli filamentation inducers, strain DRC39, OD650, 48 h (AID 1179);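 further: screen aims at cell division blockers that make cells filament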; details: E. coli DRC39 delta-acrAB growth, higher = more signal, called active from +8 up or from −8 down
# [19] = RPMI8226 myeloma cell viability, profiling panel, resazurin fluorescence, basal, 24 h, PK04 Diversity Set (AID 1180); details: higher = more signal;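 further: RPMI8826 multiple myeloma cell line at 5000 cells per well; test concentration not given here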
# [20] = molecular target: E3 ubiquitin-protein ligase XIAP (Homo sapiens) (UniProt P98170); test: XIAP binders, primary screen, biophysical, small-molecule microarray, fluorescence 635 nm (AID 1181); details: small-molecule microarray binding, higher = more signal;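 further: score merges 667 nm emission and signal to noise over triplicate slides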
# E3 ubiquitin-protein ligase XIAP (Homo sapiens), sequence (P98170 whole entry, looked up): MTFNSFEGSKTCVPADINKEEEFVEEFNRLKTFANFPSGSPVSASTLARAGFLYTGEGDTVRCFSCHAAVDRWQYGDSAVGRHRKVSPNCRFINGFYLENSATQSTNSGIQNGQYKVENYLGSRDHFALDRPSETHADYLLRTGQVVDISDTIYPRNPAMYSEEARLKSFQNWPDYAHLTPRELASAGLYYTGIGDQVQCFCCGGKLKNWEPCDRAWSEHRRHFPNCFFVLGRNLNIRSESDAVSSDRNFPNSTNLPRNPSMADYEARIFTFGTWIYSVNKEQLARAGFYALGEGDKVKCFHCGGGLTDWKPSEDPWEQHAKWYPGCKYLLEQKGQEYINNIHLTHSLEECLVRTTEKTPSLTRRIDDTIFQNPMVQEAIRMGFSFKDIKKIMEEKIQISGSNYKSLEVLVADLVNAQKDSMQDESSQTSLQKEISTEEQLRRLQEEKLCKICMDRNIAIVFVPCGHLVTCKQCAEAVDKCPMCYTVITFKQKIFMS
Structure (SMILES),z-score [1],z-score [2],z-score [3],z-score [4],z-score [5],z-score [6],z-score [7],z-score [8],z-score [9],z-score [10],z-score [11],z-score [12],z-score [13],composite z-score [14],z-score [15],z-score [16],z-score [17],z-score [18],z-score [19],composite z-score [20]
C[C@@H](c1ccccc1)N1C(=O)[C@H]2[C@H]3[C@H](O)[C@H](O)CC(=O)[C@H]3CC[C@H]2C1=O,0.614,0.205,0.92,0.358,-0.094,0.311,1.27 (inactive),-0.826,1.05,0.288 (inactive),-0.137,-0.491 (inactive),0.162 (inactive),-0.736 (inactive),0.128 (inactive),-0.218 (inactive),0.366 (inactive),0.53 (inactive),0.033,0.0641
O=C(C=Cc1ccc2c(c1)OCO2)c1ccc(F)cc1,-0.182,0.867,-0.358,-3.26,-3.41,-0.698,-0.211 (inactive),-0.811,-0.286,0.275 (inactive),-0.214,-10.1 (active),-0.194 (inactive),0.184 (inactive),-0.245 (inactive),-0.31 (inactive),0.264 (inactive),-0.423 (inactive),-0.538,-0.176
CC(C)=CCCC(C)=CCON=C1C[C@@H](O)[C@@H](O)[C@@H]2[C@@H]3C(=O)N(c4cccc(Oc5ccccc5)c4)C(=O)[C@@H]3CC[C@@H]12,-1.19,0.18,-0.795,-2.22,-3.96,-1.26,0.641 (inactive),-0.805,0.251,0.919 (inactive),0.171,-1.86 (inactive),0.815 (inactive),-2.48 (inactive),0.0001 (inactive),-0.556 (inactive),0.615 (inactive),-0.923 (inactive),-0.198,0.0368
CCCCc1nc2c(c3c1C[C@H](C)OC3)CN(CCOc1ccccc1)CC2,1.71,0.734,0.681,0.039,-0.657,1.76,0.494 (inactive),0.539,0.568,-0.682 (inactive),-0.492,-3.28 (inactive),0.422 (inactive),-0.845 (inactive),1.1 (inactive),-1.49 (inactive),1.18 (inactive),-0.908 (inactive),0.386,0.437
CC(C)CON=C1C[C@@H](O)[C@@H](O)[C@@H]2[C@@H]3C(=O)N(C4CCCCC4)C(=O)[C@@H]3CC[C@@H]12,-0.162,0.617,-0.323,-0.34,-0.271,-1.21,-0.49 (inactive),-0.0174,0.268,-0.048 (inactive),-0.577,-4.72 (inactive),0.119 (inactive),-0.508 (inactive),-0.294 (inactive),0.523 (inactive),-0.3 (inactive),-1.17 (inactive),-0.0596,0.0159
O=C1C[C@@H](O)[C@@H](O)[C@@H]2[C@@H]3C(=O)N(Cc4ccccc4)C(=O)[C@@H]3CC[C@@H]12,0.249,-0.118,0.208,0.0158,-0.499,-0.229,0.377 (inactive),0.139,0.431,1.11 (inactive),0.568,0.178 (inactive),0.144 (inactive),0.378 (inactive),-0.425 (inactive),0.0564 (inactive),-0.7 (inactive),-0.564 (inactive),0.112,0.126
COC(=O)[C@H](C)NC(=O)CCC1CC(OC(=O)NCCc2ccc(F)cc2)CC2(CCCC(COC(=O)NCc3cccc(C(F)(F)F)c3)O2)O1 (stereo not given in full),-0.925,0.704,-1.69,-3.48,-0.416,-0.15,-0.835 (inactive),0.54,0.533,-0.0257 (inactive),-0.0701,1.05 (inactive),0.045 (inactive),-0.302 (inactive),0.59 (inactive),0.744 (inactive),0.696 (inactive),0.602 (inactive),0.436,0.103
COc1ccc(O[C@@H]2[C@H](O)CO[C@@H]2C=Cc2ccccc2)cc1,0.069,1.72,-0.0757,-2.82,-1.1,1.11,0.6 (inactive),0.132,0.322,-0.548 (inactive),-0.489,-2.44 (inactive),0.995 (inactive),-3.01 (inactive),0.815 (inactive),-0.614 (inactive),-1.16 (inactive),-1.93 (inactive),0.54,0.0975
